Source: PubChem BioAssay
NTR1 agonist – NTR1 (human) agonism; activation, % at 20 µM; NTR1-U2OS beta-arrestin-GFP spot imaging, agonist mode; AID 493036; actives 0.17% (n = 330,000); P30989;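 active = activation at or above 40% of the spot to cytoplasm intensity ratio, with at least 20 cells analyzed; inconclusive = wells under 20 cells, flagged as cytotoxic or low count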
Beta cell apopt – blocks beta cell apoptosis | INS-1E cytokine-induced death, ATP luminescence, 48 h; percent of positive-control rescue, neutral wells zero | protection from apoptosis, % (no concentration beside the values) | actives 0.8% (n = 300,000);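 active = Every replicate reaches about 75%, or at least half do and their mean reaches it too, limit read from the data; inconclusive = At least half of replicates reach the limit but their mean does not; inactive = Under half of replicates reach the limit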;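 note: higher means more ATP so stronger rescue from cytokine killing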
Mdm2 MdmX PPI – disrupts the human Mdm2-MdmX interaction | O15151+Q00987 | AID 485346 | inhibition, % at 8 µM | actives 3% (n = 330,000) | SaOS-2 split-luciferase Mdm2/MdmX complementation, luminescence;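 active = inhibition of at least 50% at 8 µM in the primary screen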
Target sequence (O15151 whole entry, looked up): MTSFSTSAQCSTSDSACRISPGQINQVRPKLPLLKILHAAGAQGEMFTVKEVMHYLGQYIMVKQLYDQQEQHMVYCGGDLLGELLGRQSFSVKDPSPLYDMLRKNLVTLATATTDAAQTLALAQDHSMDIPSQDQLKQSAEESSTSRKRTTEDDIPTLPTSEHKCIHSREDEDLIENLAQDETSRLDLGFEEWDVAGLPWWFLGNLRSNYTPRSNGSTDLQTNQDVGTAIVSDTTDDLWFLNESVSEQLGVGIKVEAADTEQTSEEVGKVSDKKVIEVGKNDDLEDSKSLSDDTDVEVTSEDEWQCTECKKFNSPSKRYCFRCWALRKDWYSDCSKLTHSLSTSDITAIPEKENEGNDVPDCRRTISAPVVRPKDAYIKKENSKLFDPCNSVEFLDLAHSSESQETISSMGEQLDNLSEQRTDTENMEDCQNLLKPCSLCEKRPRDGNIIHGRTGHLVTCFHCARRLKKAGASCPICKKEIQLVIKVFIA
Target sequence (Q00987 whole entry, looked up): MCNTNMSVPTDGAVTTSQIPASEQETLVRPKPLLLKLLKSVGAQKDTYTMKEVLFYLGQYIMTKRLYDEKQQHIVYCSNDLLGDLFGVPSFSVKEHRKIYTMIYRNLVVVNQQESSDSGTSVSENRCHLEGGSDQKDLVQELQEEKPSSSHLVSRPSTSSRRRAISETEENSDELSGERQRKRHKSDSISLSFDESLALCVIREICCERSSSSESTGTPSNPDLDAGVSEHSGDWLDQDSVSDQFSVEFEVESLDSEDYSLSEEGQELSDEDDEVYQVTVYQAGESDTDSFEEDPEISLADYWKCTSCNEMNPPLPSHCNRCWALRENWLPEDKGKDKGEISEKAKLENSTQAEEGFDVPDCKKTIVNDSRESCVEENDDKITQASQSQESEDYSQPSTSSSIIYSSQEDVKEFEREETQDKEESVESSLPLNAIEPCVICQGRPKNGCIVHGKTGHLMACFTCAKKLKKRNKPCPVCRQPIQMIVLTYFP
A1 inh – inhibitors of the anti-apoptotic protein A1, read as caspase activation. actives 0.066% (n = 330,000). MEF A1-2A-BIM cells, Caspase-Glo 3/7 luminescence, 3 h; percent of clofoctol response, vehicle zero. caspase activation, % (concentration not given with the values);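 active = over half of replicate activation scores above 10%, or exactly half above 10 with the replicate mean above 10; inconclusive = replicate mean below 10 yet half the replicates above 10; inactive = over half of replicates below 10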
Jurkat NFkB inh – lowers PMA/ionomycin-induced NF-kB signal in Jurkat cells. PMA/ionomycin-induced NF-kB luciferase reporter, luminescence. AID 435003. inhibition, % at 4 µM. actives 0.53% (n = 330,000); in the data active = inhibition above about 50%
697 NFkB inh – lowers PMA/ionomycin-induced NF-kB signal in 697 B cells | 697 B-cell NF-kB luciferase reporter, 16 h | actives 0.33% (n = 330,000) | inhibition, % at 4 µM; in the data active = inhibition above about 35%
697 NFkB conf – lowers PMA/ionomycin-induced NF-kB signal in 697 B cells; shares compounds with 697 NFkB inh; 697 B-cell NF-kB luciferase, 16 h; inhibition, % at 4 µM; actives 35% (n = 2,000); in the data active = inhibition mostly above about 28%, no sharp cut-off; inactive = mostly below about 22%
Mdm2 MdmX conf – human Mdm2/MdmX binding inhibition, confirmed. shares compounds with Mdm2 MdmX PPI. luminescent assay. inhibition, % at 8 µM. actives 55% (n = 10,000); in the data active = inhibition above about 40%
FLuc counter – counter-screen for Mdm2/MdmX inhibitors: full-length luciferase; shares compounds with Mdm2 MdmX PPI; SaOS-2 full-length luciferase counterscreen, luminescence; inhibition, % at 8 µM; actives 77% (n = 6,200); AID 504607;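 active = mean inhibition at 8 µM reaching about 37%, which flags the compound as non-specific, limit read from the data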;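 note: p53-null SaOS-2 cells with luciferase driven by a doxycycline-inducible promoter; compound on cells about two nights before reading with doxycycline added after day one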
Of the large screens only hits and unclear results are named; the others gave an inactive call (follow-up assays come after a bar, where shown). In the library only some 3.8% were active in any assay of this set; here they are far more common.

O=C(NCc1ccccc1)C1(CC2CC(c3ccccc3)=NO2)CCNCC1 (centres undefined)	none
Cc1ccc(-n2c(-c3ccccc3)c[n+]3c2CCc2ccccc2-3)c(C)c1	Beta cell apopt 130, Mdm2 MdmX PPI 82, 697 NFkB inh 49 | 697 NFkB conf 28 | Mdm2 MdmX conf 66 | FLuc counter inactive
Cc1cc(N2CCN(C)CC2)nc2ccc(NC(=O)c3ccc(Br)o3)cc12	none
Cc1noc(C)c1CSc1nc2[nH]ncc2c(=O)n1-c1ccccc1	Mdm2 MdmX PPI 69, 697 NFkB inh 55 | 697 NFkB conf 55 | Mdm2 MdmX conf 68 | FLuc counter 61
COC(=O)N/N=C/c1cc(Br)ccc1O	none
C[C@H](CO)N1C[C@H](C)[C@@H](CN(C)C(=O)Nc2ccc3c(c2)OCO3)Oc2c(NC(=O)Nc3ccc(C(F)(F)F)cc3)cccc2C1=O	Mdm2 MdmX PPI 80, 697 NFkB inh 46 | 697 NFkB conf inactive | Mdm2 MdmX conf 69 | FLuc counter 68
Cc1nn(CC(=O)Nc2ccc(Cl)cc2)c(=O)c2cc(-c3ccccc3)nn12	none
CC(Sc1nnnn1C1CCCC1)C(=O)Nc1cccc(S(=O)(=O)N2CCOCC2)c1 (centres undefined)	none
CCOc1ccc(Oc2ccccc2NC(=O)CSCC(=O)Nc2cc(C)on2)cc1	none
C=CCOc1ccccc1CN(C(=O)CCl)c1ccc2c(c1)OCO2	Mdm2 MdmX PPI 90, 697 NFkB inh 42 | 697 NFkB conf 32 | Mdm2 MdmX conf 81 | FLuc counter inactive
COc1ccc(NC(=O)N2CCCC(C(=O)NCCc3ccccc3)C2)cc1 (centres undefined)	none
O=C(CCCN1C(=O)/C(=C/c2ccccc2Cl)SC1=S)Nc1ccccn1	Mdm2 MdmX PPI 67, 697 NFkB inh 46 | 697 NFkB conf 68 | Mdm2 MdmX conf 55 | FLuc counter inactive
COc1ccc(-c2csc(Nc3cccc(C)n3)n2)cc1	none (no result: Beta cell apopt) | 697 NFkB conf inactive
Cc1cc(C)c(S(=O)(=O)N2CCCCC2CCNC(=O)C(=O)NC2CC2)c(C)c1 (centres undefined)	Mdm2 MdmX PPI 92 | 697 NFkB conf inactive | Mdm2 MdmX conf 94 | FLuc counter inactive
O=C(Nc1ccc(-c2nc3ccccc3s2)cc1)C1=COCCO1	none | 697 NFkB conf inactive
Cc1cc(/C=C2\Cc3ccccc3C2=O)c(C)n1-c1ccccc1	Mdm2 MdmX PPI 80 | 697 NFkB conf inactive | Mdm2 MdmX conf 64 | FLuc counter 73
CC(=O)N1CCc2cc(S(=O)(=O)NCCCN3CCCCC3)ccc21	none
Cc1sc2nc(C3CC3)nc(SCC(=O)N3c4ccccc4CC3C)c2c1C (centres undefined)	Mdm2 MdmX PPI 85 | 697 NFkB conf inactive | Mdm2 MdmX conf 90 | FLuc counter 53
O=C(Nc1cc(Cl)ccc1N1CCCC1)C1=COCCO1	none
COc1cccc2c1C(=O)O/C2=C/c1ccc2c(c1)OCO2	none | 697 NFkB conf inactive
CCN1C(=O)[C@@H]2Cc3c([nH]c4ccccc34)C(c3ccc(OC)cc3)N2C1=S (some centres undefined)	Mdm2 MdmX PPI 73 | 697 NFkB conf inactive | Mdm2 MdmX conf 58 | FLuc counter 58
Cn1nc(-c2ccc(N3CCOCC3)c(NS(=O)(=O)c3ccccc3)c2)c2ccccc2c1=O	Mdm2 MdmX PPI 65, 697 NFkB inh 61 | 697 NFkB conf 33 | Mdm2 MdmX conf inactive
Cc1cnc(NC(=O)c2nn(C)cc2[N+](=O)[O-])s1	none (no result: Beta cell apopt, A1 inh)
Cc1nc(SCC(=O)N(C)C2(C#N)CCCCC2)c2ccccc2n1	none
CN1c2ccccc2C(C)(C)C12CC(c1cccc(S(=O)(=O)N3CCCC3)c1)=NO2 (centres undefined)	Mdm2 MdmX PPI 69 | 697 NFkB conf inactive | Mdm2 MdmX conf 65 | FLuc counter 106
CC1=C(C(=O)Nc2cc(C(=O)NCCC(C)C)ccc2C)SCCO1	none
O=C(CCCN1C(=O)/C(=C/c2ccccc2Cl)SC1=S)Nc1cccnc1	Mdm2 MdmX PPI 87, 697 NFkB inh 83 | 697 NFkB conf 61 | Mdm2 MdmX conf 73 | FLuc counter inactive
Cc1ccc(-n2ncc3c(SCc4ccccn4)ncnc32)c(C)c1	Mdm2 MdmX PPI 84 | 697 NFkB conf inactive | Mdm2 MdmX conf 78 | FLuc counter inactive
CC(C)(C)OC(=O)NCCCC1=CC2=CC(=O)C(C)(OC(=O)C3CCCC3)C(=O)C2=CO1 (centres undefined)	none
O=C(c1cc(-c2ccc(Cl)cc2Cl)on1)N1CCOCC1	none | 697 NFkB conf inactive
Cc1cc(C)c(C(=O)NC2CCCc3c2cnn3-c2cccc(C)c2C)o1 (centres undefined)	Mdm2 MdmX PPI 78 | 697 NFkB conf inactive | Mdm2 MdmX conf 75 | FLuc counter 43
CCOC(=O)C1CCCCN1S(=O)(=O)c1ccc2c(c1)CC(C)N2C(=O)C1CCC1 (centres undefined)	none
O=[N+]([O-])c1ccccc1/C=N/Nc1nccnc1Cl	none
COCCn1c(C)c(C)c2c(NCCc3ccccc3)ncnc21	none | 697 NFkB conf inactive
O=C(CCNC(=O)c1ccc(Br)cc1)NC1CCCc2ccccc21 (centres undefined)	Mdm2 MdmX PPI 88 | 697 NFkB conf inactive | Mdm2 MdmX conf 89 | FLuc counter 46
Cn1c(=N)n(CC(=O)c2ccc(Cl)c(Cl)c2)c2ccccc21	Mdm2 MdmX PPI 78 | 697 NFkB conf inactive | Mdm2 MdmX conf 73 | FLuc counter 145
Cc1ccc(CC(=O)Nc2nc3c(s2)CCCC3)cc1	Mdm2 MdmX PPI 87 | 697 NFkB conf inactive | Mdm2 MdmX conf 79 | FLuc counter 37
CC(C)(C)c1ccc(/C=C2\SC(=O)N(CCNC(=O)c3cccc(S(=O)(=O)N4CCOCC4)c3)C2=O)cc1	Mdm2 MdmX PPI 70 (no result: Beta cell apopt) | 697 NFkB conf inactive | Mdm2 MdmX conf 76 | FLuc counter 86
C/C(N)=C(/C#N)C(=O)COC(=O)c1cc(C)n(-c2ccc(F)cc2)c1C	Mdm2 MdmX PPI 80 | 697 NFkB conf inactive | Mdm2 MdmX conf inactive
COc1ccc(C(C(=O)NCC2CCCO2)N(Cc2cccs2)C(=O)c2snc(C(N)=O)c2N)cc1OC (centres undefined)	none
CCC(C)(C)c1ccc(OCCCC[n+]2ccccc2)c(C(C)(C)CC)c1	Beta cell apopt 114, Mdm2 MdmX PPI 84, 697 NFkB inh 78 | 697 NFkB conf 34 | Mdm2 MdmX conf 94 | FLuc counter 56
O=C(O/N=C(\c1ccccc1)c1ccncc1)c1ccccc1Cl	none
OCCNc1nc(Nc2ccccc2OC(F)(F)F)nc(N2CCCC2)n1	none
